According to PubChem BioAssay AID1159580 (chemical genetic matrix, 2015):
Where “and” joins values, the source holds several entries; their conditions need not be identical. Equal entries are not always repeated. Hit rate of the full screen: of about 5,500 compounds, about 2,000 (36%) were called active. About 18% were inconclusive and are not listed. No stated cut-off is given here; in the data, active means normalized growth mostly below about 0.91 (no sharp cut-off); inconclusive means no clear call, values can overlap the other calls; inactive means mostly above about 0.92. Some of the results follow.

Assay: chemical genetic growth profiling, strain panel (AID 1159580);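 further: tested at 20 µM; growth read once vehicle control cultures reached saturation at 30 °C; 1 = growth at the plate median or of vehicle wells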
Conditions: growth OD
[1] = S. cerevisiae deletion strains, locus YAR019C, strain CDC15, stronger effect = lower value
[2] = S. cerevisiae deletion strains, locus YBL105C, strain PKC1, stronger effect = lower value
[3] = S. cerevisiae deletion strains, locus YBR135W, strain CKS1, stronger effect = lower value
[4] = S. cerevisiae deletion strains, locus YBR136W, strain MEC1, stronger effect = lower value
[5] = S. cerevisiae deletion strains, locus YBR160W, strain CDC28, stronger effect = lower value
[6] = S. cerevisiae deletion strains, locus YDL017W, strain CDC7, stronger effect = lower value
[7] = S. cerevisiae deletion strains, locus YDL028C, strain MPS1, stronger effect = lower value
[8] = S. cerevisiae deletion strains, locus YDL101C, strain DUN1, stronger effect = lower value
[9] = S. cerevisiae deletion strains, locus YDL108W, strain KIN28, stronger effect = lower value
[10] = S. cerevisiae deletion strains, locus YDL132W, strain cdc53, stronger effect = lower value
[11] = S. cerevisiae deletion strains, locus YDL214C, strain PRR2, stronger effect = lower value
[12] = S. cerevisiae deletion strains, locus YDR052C, strain DBF4, stronger effect = lower value
[13] = S. cerevisiae deletion strains, locus YDR054C, strain cdc34, stronger effect = lower value
[14] = S. cerevisiae deletion strains, locus YDR226W, strain ADK1, stronger effect = lower value
[15] = S. cerevisiae deletion strains, locus YDR477W, strain SNF1, stronger effect = lower value
[16] = S. cerevisiae deletion strains, locus YER123W, strain YCK3, stronger effect = lower value
[17] = S. cerevisiae deletion strains, locus YER133W, strain GLC7, stronger effect = lower value
[18] = S. cerevisiae deletion strains, locus YFL009W, strain cdc4, stronger effect = lower value
[19] = S. cerevisiae deletion strains, locus YFL029C, strain CAK1, stronger effect = lower value
[20] = S. cerevisiae deletion strains, locus YFR003C, strain YPI1, stronger effect = lower value
[21] = S. cerevisiae deletion strains, locus YFR019W, strain FAB1, stronger effect = lower value
[22] = S. cerevisiae deletion strains, locus YFR028C, strain CDC14, stronger effect = lower value
[23] = S. cerevisiae deletion strains, locus YGR040W, strain KSS1, stronger effect = lower value
[24] = S. cerevisiae deletion strains, locus YGR052W, strain FMP48, stronger effect = lower value
[25] = S. cerevisiae deletion strains, locus YGR092W, strain DBF2, stronger effect = lower value
[26] = S. cerevisiae deletion strains, locus YHR030C, strain SLT2, stronger effect = lower value
[27] = S. cerevisiae deletion strains, locus YHR079C, strain IRE1, stronger effect = lower value
[28] = S. cerevisiae deletion strains, locus YHR082C, strain KSP1, stronger effect = lower value
[29] = S. cerevisiae deletion strains, locus YHR205W, strain SCH9, stronger effect = lower value
[30] = S. cerevisiae deletion strains, locus YIL147C, strain SLN1, stronger effect = lower value
[31] = S. cerevisiae deletion strains, locus YJL095W, strain BCK1, stronger effect = lower value
[32] = S. cerevisiae deletion strains, locus YJL128C, strain PBS2, stronger effect = lower value
[33] = S. cerevisiae deletion strains, locus YJL157C, strain FAR1, stronger effect = lower value
[34] = S. cerevisiae deletion strains, locus YJR016C, strain ILV3, stronger effect = lower value
[35] = S. cerevisiae deletion strains, locus YJR066W, strain TOR1 (second series), stronger effect = lower value
[36] = S. cerevisiae deletion strains, locus YJR066W, strain TOR1, stronger effect = lower value
[37] = S. cerevisiae deletion strains, locus YKL048C, strain ELM1, stronger effect = lower value
[38] = S. cerevisiae deletion strains, locus YKL067W, strain YNK1, stronger effect = lower value
[39] = S. cerevisiae deletion strains, locus YKL101W, strain HSL1, stronger effect = lower value
[40] = S. cerevisiae deletion strains, locus YKL193C, strain SDS22, stronger effect = lower value
[41] = S. cerevisiae deletion strains, locus YKL203C, strain TOR2, stronger effect = lower value
[42] = S. cerevisiae deletion strains, locus YLR113W, strain HOG1, stronger effect = lower value
[43] = S. cerevisiae deletion strains, locus YLR133W, strain CKI1, stronger effect = lower value
[44] = S. cerevisiae deletion strains, locus YLR403W, strain SFP1, stronger effect = lower value
[45] = S. cerevisiae deletion strains, locus YML070W, strain DAK1, stronger effect = lower value
[46] = S. cerevisiae deletion strains, locus YMR001C, strain CDC5, stronger effect = lower value
[47] = S. cerevisiae deletion strains, locus YMR205C, strain PFK2 (second series), stronger effect = lower value
[48] = S. cerevisiae deletion strains, locus YMR277W, strain FCP1, stronger effect = lower value
[49] = S. cerevisiae deletion strains, locus YNL006W, strain LST8, stronger effect = lower value
[50] = S. cerevisiae deletion strains, locus YNL020C, strain ARK1, stronger effect = lower value
[51] = S. cerevisiae deletion strains, locus YNL161W, strain CBK1, stronger effect = lower value
[52] = S. cerevisiae deletion strains, locus YNL183C, strain NPR1, stronger effect = lower value
[53] = S. cerevisiae deletion strains, locus YNL207W, strain RIO2, stronger effect = lower value
[54] = S. cerevisiae deletion strains, locus YNL222W, strain SSU72, stronger effect = lower value
[55] = S. cerevisiae deletion strains, locus YNL307C, strain MCK1 (second series), stronger effect = lower value
[56] = S. cerevisiae deletion strains, locus YOL078W, strain AVO1, stronger effect = lower value
[57] = S. cerevisiae deletion strains, locus YOL136C, strain PFK27, stronger effect = lower value
[58] = S. cerevisiae deletion strains, locus YOR061W, strain CKA2, stronger effect = lower value
[59] = S. cerevisiae deletion strains, locus YOR119C, strain RIO1, stronger effect = lower value
[60] = S. cerevisiae deletion strains, locus YOR231W, strain MKK1, stronger effect = lower value
[61] = S. cerevisiae deletion strains, locus YOR329C, strain SCD5, stronger effect = lower value
[62] = S. cerevisiae deletion strains, locus YPL031C, strain PHO85, stronger effect = lower value
[63] = S. cerevisiae deletion strains, locus YPL153C, strain RAD53, stronger effect = lower value
[64] = S. cerevisiae deletion strains, locus YPL204W, strain HRR25, stronger effect = lower value
[65] = S. cerevisiae deletion strains, locus YPL209C, strain IPL1, stronger effect = lower value
[66] = S. cerevisiae deletion strains, locus YPL256C, strain CLN2, stronger effect = lower value
[67] = S. cerevisiae deletion strains, locus YPR025C, strain CCL1, stronger effect = lower value
[68] = S. cerevisiae deletion strains, locus YPR106W, strain ISR1, stronger effect = lower value
[69] = S. cerevisiae deletion strains, locus YPR111W, strain DBF20, stronger effect = lower value
[70] = S. cerevisiae deletion strains, strain NNK1, stronger effect = lower value
[71] = S. cerevisiae deletion strains, strain TSCII, stronger effect = lower value
[72] = S. cerevisiae deletion strains, locus YAL013W, strain DEP1, stronger effect = lower value
[73] = S. cerevisiae deletion strains, locus YBR229C, strain ROT2, stronger effect = lower value
[74] = S. cerevisiae deletion strains, locus YDL134C, strain PPH21, stronger effect = lower value
[75] = S. cerevisiae deletion strains, locus YDR150W, strain NUM1, stronger effect = lower value
[76] = S. cerevisiae deletion strains, locus YEL061C, strain CIN8, stronger effect = lower value
[77] = S. cerevisiae deletion strains, locus YGR078C, strain PAC10, stronger effect = lower value
[78] = S. cerevisiae deletion strains, locus YGR229C, strain SMI1, stronger effect = lower value
[79] = S. cerevisiae deletion strains, locus YHR087W, strain rtc3, stronger effect = lower value
[80] = S. cerevisiae deletion strains, locus YJR043C, strain POL32, stronger effect = lower value
[81] = S. cerevisiae deletion strains, locus YJR075W, strain HOC1, stronger effect = lower value
[82] = S. cerevisiae deletion strains, locus YKL190W, strain CNB1, stronger effect = lower value
[83] = S. cerevisiae deletion strains, locus YLR039C, strain RIC1, stronger effect = lower value
[84] = S. cerevisiae deletion strains, locus YLR058C, strain SHM2 (second series), stronger effect = lower value
[85] = S. cerevisiae deletion strains, locus YLR085C, strain ARP6, stronger effect = lower value
[86] = S. cerevisiae deletion strains, locus YLR262C, strain YPT6, stronger effect = lower value
[87] = S. cerevisiae deletion strains, locus YML094W, strain GIM5, stronger effect = lower value
[88] = S. cerevisiae deletion strains, locus YMR219W, strain ESC1, stronger effect = lower value
[89] = S. cerevisiae deletion strains, locus YMR263W, strain SAP30, stronger effect = lower value
[90] = S. cerevisiae deletion strains, locus YNL128W, strain TEP1, stronger effect = lower value
[91] = S. cerevisiae deletion strains, locus YNL153C, strain GIM3, stronger effect = lower value
[92] = S. cerevisiae deletion strains, locus YNL298W, strain CLA4 (second series), stronger effect = lower value
[93] = S. cerevisiae deletion strains, locus YNL322C, strain KRE1, stronger effect = lower value
[94] = S. cerevisiae deletion strains, locus YNR030W, strain Alg12, stronger effect = lower value
[95] = S. cerevisiae deletion strains, locus YPL055C, strain LGE1, stronger effect = lower value
[96] = S. cerevisiae deletion strains, locus YPL241C, strain CIN2, stronger effect = lower value
[97] = S. cerevisiae deletion strains, locus YPR135W, strain CTF4, stronger effect = lower value
[98] = S. cerevisiae strains, strain wild type, stronger effect = lower value

Measured: normalized growth

O=C(O/N=C1/CCCc2[nH]c3ccccc3c21)C1CCCCC1
inactive: [1] 0.972 | [2] 0.959 | [3] 0.964 | [4] 0.947 | [5] 0.962 | [6] 0.955 | [7] 0.962 | [8] 0.973 | [9] 0.931 | [10] 0.97 | [11] 0.881 | [12] 0.971 | [13] 0.951 | [14] 0.962 | [15] 0.905 | [16] 0.821 | [17] 0.888 | [18] 0.973 | [19] 0.966 | [20] 0.961 | [21] 0.918 | [22] 0.975 | [23] 0.856 | [24] 0.914 | [25] 0.845 | [26] 0.971 | [27] 0.963 | [28] 0.899 | [29] 0.873 | [30] 0.962 | [31] 0.942 | [32] 0.935 | [33] 0.884 | [34] 0.951 | [35] 0.902 | [36] 0.895 | [37] 0.925 | [38] 0.909 | [39] 0.878 | [40] 0.97 | [41] 0.931 | [42] 0.966 | [43] 0.9 | [44] 0.903 | [45] 0.846 | [46] 0.966 | [47] 0.895 | [48] 0.956 | [49] 0.992 | [50] 0.872 | [51] 0.963 | [52] 0.896 | [53] 0.959 | [54] 0.967 | [55] 0.911 | [56] 0.963 | [57] 0.857 | [58] 0.845 | [59] 0.948 | [60] 0.951 | [61] 0.972 | [62] 0.894 | [63] 0.887 | [64] 0.908 | [65] 0.965 | [66] 0.933 | [67] 0.961 | [68] 0.962 | [69] 0.969 | [70] 0.967 | [71] 0.967

Cn1c2c(c3ccccc31)/C(=N\OC(=O)c1ccc(Cl)cc1Cl)CCC2
inactive: [72] 1.01 | [73] 1.03 | [8] 1.02 | [74] 1.02 | [75] 1.04 | [76] 0.957 | [77] 1.03 | [78] 1.02 | [26] 1.07 | [79] 0.986 | S. cerevisiae deletion strains, locus YJL187C, strain SWE1, stronger effect = lower value 1.01 | [80] 1.02 | [81] 1.01 | [82] 1.01 | [83] 1.01 | [84] 1.02 | [85] 0.977 | [86] 1.15 | [87] 1 | [88] 1 | [89] 0.986 | [90] 1.01 | [91] 1.04 | [92] 1.01 | [93] 1.01 | [94] 1.03 | [95] 0.982 | [96] 0.98 | [97] 1.11 | [98] 1.02

O=C(O/N=C1/CCCc2[nH]c3ccccc3c21)c1ccc(Cl)cc1Cl
inactive: [1] 0.982 | [2] 0.984 | [3] 0.974 | [4] 0.975 | [5] 0.98 | [73] 0.97 | S. cerevisiae deletion strains, locus YCL061C, strain MRC1, stronger effect = lower value 0.923 | [6] 0.974 | [7] 0.972 | [8] 0.989 and 1 | [9] 0.972 | [10] 0.976 | [74] 0.968 | [11] 0.917 | [12] 0.985 | [13] 0.984 | [75] 0.943 | [14] 0.96 | [15] 0.91 | [76] 0.917 | [16] 0.917 | [17] 0.91 | [18] 0.971 | [19] 0.98 | [20] 0.973 | [21] 0.95 | [22] 0.977 | [23] 0.908 | [24] 0.897 | [77] 0.962 | [25] 0.982 | [78] 0.993 | [27] 0.988 | [28] 0.943 | [79] 0.982 | [29] 0.961 | [30] 0.976 | [31] 0.935 | [32] 0.921 | [33] 0.906 | [34] 0.964 | [80] 0.941 | [35] 0.876 | [36] 0.987 | [81] 0.895 | [37] 0.963 | [38] 0.946 | [39] 0.935 | [40] 0.969 | [41] 0.958 | [84] 0.971 | [43] 0.926 | [44] 0.931 | [45] 0.914 | [46] 0.977 | [47] 0.935 | [88] 1.01 | [48] 0.969 | [49] 0.983 | [50] 0.921 | [90] 0.972 | [91] 0.971 | [51] 0.971 | [52] 1 | [53] 0.976 | [54] 0.97 | [55] 0.937 | [93] 0.993 | [56] 0.971 | [57] 0.917 | [58] 0.935 | [59] 0.97 | [60] 0.939 | [61] 0.972 | [62] 0.9 | [63] 0.918 | [64] 0.912 | [65] 0.977 | [66] 0.882 | [67] 0.979 | [68] 0.979 | [69] 0.972 | [97] 0.681 | [70] 0.975 | [71] 0.972
active: [72] 0.906 | [26] 0.426 and 0.762 | [82] 0.807 | [83] 0.708 | [85] 0.55 | [42] 0.806 | [86] 0.776 | [87] 0.822 | [89] 0.893 | S. cerevisiae deletion strains, locus YMR307W, strain GAS1, stronger effect = lower value 0.461 | [92] 0.796 | [94] 0.754 | [95] 0.733 | [96] 0.843 | [98] 0.874
